# Measurements taken from PubChem BioAssay (EPA / NIEHS).
# Records with an inconclusive call do not appear. Calls of active or inactive are those of the source. How the source made its calls, unless noted: active means hit-call score of the fitted dose curve at least 0.9, where 1 is the maximum; inactive means score below 0.9.
# Legend:
# DIO1 (gene 1733) = assay: CCTE_GLTED_hDIO1: CCTE's human Deiodinase 1 (DIO1) Inhibition Assay, Great Lakes Toxicology and Ecology Division (GLTED) Lab (AID 2283987; active means hit-call score of the fitted dose curve at least 0.9, where 1 is the maximum;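 further: isolated human DIO1 enzyme in a cell-free setup rather than cells; enzyme activity read as free iodide liberated from substrate via Sandell-Kolthoff colorimetry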)
# Procedure, shortened: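 Cell-free human DIO1 enzyme was incubated with test chemical for 3 h, and iodide released from substrate was measured by Sandell-Kolthoff absorbance. Loss of signal versus DMSO baseline indicated inhibition; plates were run in triplicate.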
# [1] = target: Nucleoli Translocation, AR (gene 367) (UniProt P10275); assay: UPITT_HCI_U2OS_AR_TIF2_Nucleoli_Agonist: University of Pittsburgh U2OS Androgen Receptor-Transcriptional Intermediary Factor 2 (AR-TIF2) Agonism High Content Imaging Assay for Nucleoli Translocation (AID 2283998; active means hit-call score of the fitted dose curve at least 0.9, where 1 is the maximum)
# Sequence of Nucleoli Translocation, AR (gene 367) (P10275 whole entry, looked up, the tested form may be a part): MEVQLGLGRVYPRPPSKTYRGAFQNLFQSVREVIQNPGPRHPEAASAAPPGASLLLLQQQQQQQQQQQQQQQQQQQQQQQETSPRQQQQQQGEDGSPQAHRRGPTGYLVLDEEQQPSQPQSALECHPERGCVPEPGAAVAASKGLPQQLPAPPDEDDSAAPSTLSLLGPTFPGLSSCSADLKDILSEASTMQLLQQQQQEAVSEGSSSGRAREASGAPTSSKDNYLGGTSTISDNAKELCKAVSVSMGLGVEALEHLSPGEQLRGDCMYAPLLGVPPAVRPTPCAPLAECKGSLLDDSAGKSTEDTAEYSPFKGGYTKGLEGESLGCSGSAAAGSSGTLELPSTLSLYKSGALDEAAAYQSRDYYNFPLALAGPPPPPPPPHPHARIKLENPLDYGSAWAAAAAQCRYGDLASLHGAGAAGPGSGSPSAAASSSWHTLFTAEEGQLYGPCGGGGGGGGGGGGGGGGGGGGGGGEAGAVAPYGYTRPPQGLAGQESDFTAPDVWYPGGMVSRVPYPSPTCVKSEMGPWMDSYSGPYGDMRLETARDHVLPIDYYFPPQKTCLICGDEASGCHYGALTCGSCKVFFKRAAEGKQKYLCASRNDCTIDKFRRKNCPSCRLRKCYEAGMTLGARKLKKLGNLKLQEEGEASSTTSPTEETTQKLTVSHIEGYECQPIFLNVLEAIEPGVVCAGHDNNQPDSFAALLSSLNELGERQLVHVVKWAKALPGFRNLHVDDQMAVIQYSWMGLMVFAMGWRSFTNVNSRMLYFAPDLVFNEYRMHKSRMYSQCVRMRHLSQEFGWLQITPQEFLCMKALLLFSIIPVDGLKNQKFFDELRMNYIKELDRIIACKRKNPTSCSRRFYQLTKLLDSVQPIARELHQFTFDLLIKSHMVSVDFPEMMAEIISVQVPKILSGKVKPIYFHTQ
# Procedure, shortened: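 Cells express human AR fused to red fluorescent protein and TIF2 fused to GFP. Red fluorescence in the nucleolar region was quantified by high-content imaging and fitted as gain-of-signal against a DMSO baseline. Compounds were tested at 0.195 to 50 uM final (0.5% DMSO).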
# [2] = target: Ratio of Nucleoli Translocation and Cytoplasm, AR (gene 367) (UniProt P10275); assay: UPITT_HCI_U2OS_AR_TIF2_Nucleoli_Cytoplasm_Ratio_Antagonist: University of Pittsburgh U2OS Androgen Receptor-Transcriptional Intermediary Factor 2 (AR-TIF2) Antagonism High Content Imaging Assay for Ratio of Nucleoli Translocation and Cytoplasm (AID 2283999; active means hit-call score of the fitted dose curve at least 0.9, where 1 is the maximum;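 further: antagonists lower the DHT-driven ratio of nucleolar to cytoplasmic red signal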)
# Sequence of Ratio of Nucleoli Translocation and Cytoplasm, AR (gene 367) (P10275 whole entry, looked up): as the sequence (P10275 whole entry, looked up, the tested form may be a part) above
# Procedure, shortened: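 High-content imaging quantifies the red nucleolar:cytoplasmic fluorescence ratio in U2OS cells with AR-RFP and TIF2-GFP. Final concentrations are 20 uM (screen) or 0.195–50 uM (dose response), analysed against DHT as baseline.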
# [3] = target: Ratio of Nucleoli Translocation and Cytoplasm, AR (gene 367) (UniProt P10275); assay: UPITT_HCI_U2OS_AR_TIF2_Nucleoli_Cytoplasm_Ratio_Agonist: University of Pittsburgh U2OS Androgen Receptor-Transcriptional Intermediary Factor 2 (AR-TIF2) Agonism High Content Imaging Assay for Ratio of Nucleoli Translocation and Cytoplasm (AID 2284000; active means hit-call score of the fitted dose curve at least 0.9, where 1 is the maximum;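 further: hits raise the red nucleolar to cytoplasm ratio above vehicle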)
# Procedure, shortened: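 U2OS cells expressing RFP-tagged human AR and GFP-tagged TIF2 were imaged by high-content fluorescence microscopy. The endpoint is the ratio of nucleolar to cytoplasmic red fluorescence, fitted for gain of signal relative to DMSO. Concentration-response spanned 0.195 to 50 uM final (0.5% DMSO).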
# [4] = CCTE_Shafer_MEA_acute_spike_number: CCTE's Neural Acute Assay for Total Number of Spikes, Shafer Lab (AID 2284008);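 on AC50: curve fitted for decrease in spike count so AC50 reflects inhibitors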
# Procedure, shortened: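 Primary rat cortical neurons on 16-electrode MEA wells; on DIV 13 or 15, 40-min baseline then 40-min recording with compound (0.03-40 uM) at 37 C. Spikes detected at 8x rms noise; percent change versus baseline, DMSO as negative control.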
# [5] = CCTE_Harrill_HTTr_Viability_MCF7: CCTE's 6-hour Cell Viability Assessment for the High-Throughput Transcriptomics (HTTr) Platform, in MCF-7 cells cultured in DMEM + 10% fetal bovine serum, Harrill Lab (AID 2284010)
# Procedure, shortened: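 Viability measured through PI dye exclusion by high-content imaging at 6 h post-dosing.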
# [6] = CCTE_Harrill_HTTr_Apoptosis_MCF7: CCTE's 6-hour Apoptosis Assessment for the High-Throughput Transcriptomics (HTTr) Platform, in MCF-7 cells cultured in DMEM + 10% fetal bovine serum, Harrill Lab (AID 2284011)
# Procedure, shortened: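 MCF-7 cells in DMEM + 10% fetal bovine serum were exposed to chemicals for 6 hours over an eight-point dilution series. Caspase-3/7 activation was imaged by high content imaging with CellEvent Caspase 3/7 Green; bidirectional fitting used DMSO as baseline.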
# [7] = CCTE_Harrill_HTTr_CellCount_MCF7: CCTE's Cell Proliferation Assessment for the High-Throughput Transcriptomics (HTTr) Platform, Harrill Lab (AID 2284012; active means hit-call score of the fitted dose curve at least 0.9, where 1 is the maximum;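 further: count of Hoechst-stained nuclei per well by high-content imaging in MCF-7 cells; cells exposed to compound for six hours; intended direction is loss of nuclei count meaning fewer cells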)
# Procedure, shortened: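 Nuclei counting (Hoechst, high content imaging) in MCF-7 after a 6 h treatment at eight concentrations. Activity fitted bidirectionally, DMSO as negative control.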
# [8] = CCTE_Shafer_MEA_acute_burst_duration_mean: CCTE's Neural Acute Assay for Mean Burst Duration, Shafer Lab (AID 2284014);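 further: hits are decreases in mean burst duration relative to DMSO controls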
# Procedure, shortened: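 Primary rat cortical neurons on 16-electrode MEA wells, treated on DIV 13 or 15 with compound (0.03-40 uM; ≥3 wells each). 40-min baseline and 40-min exposure recordings at 37 C; percent change in mean burst duration per well versus DMSO.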
# [9] = CCTE_Shafer_MEA_acute_interburst_interval_mean: CCTE's Neural Acute Assay for Mean Interburst Interval, Shafer Lab (AID 2284016);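 further: percent change of mean interburst interval versus each well's own pre-dose baseline; curves fitted for decrease in interburst interval relative to DMSO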
# Procedure, shortened: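 MEA recording of spontaneous network bursting in primary rat cortical cultures; mean interburst interval was compared before and after a 40-min compound exposure (0.03-40 uM) and expressed as percent change, relative to DMSO.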
# [10] = CCTE_Shafer_MEA_acute_burst_percentage_std: CCTE's Neural Acute Assay for Standard Deviation of Burst Percentage, Shafer Lab (AID 2284018);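 further: fitted in the negative direction so actives lower burst percentage SD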
# Procedure, shortened: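 Primary rat cortical neurons on 16-electrode MEA wells were recorded 40 min at baseline (DIV 13 or 15), then 40 min after compound (0.03-40 uM), at 37 C. Well value is SD across electrodes of spikes-in-bursts/total spikes; endpoint is percent change, DMSO-referenced.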
# [11] = CCTE_Shafer_MEA_acute_per_network_burst_spike_number_mean: CCTE's Neural Acute Assay for Average Number of Spikes in a Network Burst, Shafer Lab (AID 2284019);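 on AC50: curve fitted for loss of signal so actives reduce spikes per network burst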
# Procedure, shortened: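 Primary rat cortical neurons on 16-electrode MEA wells, DIV 13 or 15, 37 C; 40-min baseline then 40-min recording with compound (0.03-40 uM). Spikes per network burst (total spikes/number of bursts) expressed as percent change from baseline, DMSO reference.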
# [12] = CCTE_Harrill_HTTr_Apoptosis_DMEM_12hr: (Pilot) CCTE's 12-hour Apoptosis Assessment for the High-Throughput Transcriptomics (HTTr) Platform, in MCF-7 cells cultured in DMEM + 10% fetal bovine serum, Harrill Lab (AID 2283982)
# Procedure, shortened: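 MCF-7 cells in DMEM + 10% FBS, exposed 12 h to an eight-point dilution series; caspase-3/7 activation imaged with CellEvent Green. Bidirectional fit versus DMSO.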
# [13] = CCTE_Harrill_HTTr_Apoptosis_DMEM_24hr: (Pilot) CCTE's 24-hour Apoptosis Assessment for the High-Throughput Transcriptomics (HTTr) Platform, in MCF-7 cells cultured in DMEM + 10% fetal bovine serum, Harrill Lab (AID 2283983)
# Procedure, shortened: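 MCF-7 cells in DMEM + 10% FBS, eight-point dilution series, 24 h exposure. Caspase-3/7 activation imaged by high-content imaging with CellEvent Caspase 3/7 Green. Bidirectional curve fitting against DMSO baseline.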
# [14] = CCTE_Harrill_HTTr_Apoptosis_PRF_DMEM_6hr: (Pilot) CCTE's 6-hour Apoptosis Assessment for the High-Throughput Transcriptomics (HTTr) Platform, in MCF-7 cells cultured phenol red-free DMEM + 10% charcoal-stripped fetal bovine serum, Harrill Lab (AID 2283984)
# Procedure, shortened: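 MCF-7 cells in phenol red-free DMEM + 10% charcoal-stripped FBS, eight-point dilution series, 6 h exposure. Caspase-3/7 activation imaged by high-content imaging with CellEvent Caspase 3/7 Green; bidirectional fit versus DMSO baseline.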
# [15] = CCTE_Harrill_HTTr_Apoptosis_PRF_DMEM_24hr: (Pilot) CCTE's 24-hour Apoptosis Assessment for the High-Throughput Transcriptomics (HTTr) Platform, in MCF-7 cells cultured in phenol red-free DMEM + 10% charcoal-stripped fetal bovine serum, Harrill Lab (AID 2283986)
# Procedure, shortened: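 MCF-7 cells in phenol red-free DMEM with 10% charcoal-stripped FBS, exposed 24 h across an eight-point dilution series. Caspase-3/7 activation imaged with CellEvent Green by high content imaging; bidirectional fitting against DMSO.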
# [16] = CCTE_Simmons_MITO_basal_resp_rate: CCTE's HepG2 Seahorse XF Respirometric Screening Assay at Basal Respiratory State, Simmons Lab (AID 2284001); settings: actives raise or lower the signal
# Procedure, shortened: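 HepG2 cells were given test chemicals at 7 concentrations, 125 nM to 100 uM final, and oxygen consumption rate was read every 6 min (3 min mix, 3 min measure) over 72 min. Basal-phase OCR was fitted bidirectionally against DMSO.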
# [17] = CCTE_Simmons_MITO_max_resp_rate: CCTE's HepG2 Seahorse XF Respirometric Screening Assay at Maximal Respiratory State [uncoupled], Simmons Lab (AID 2284002); settings: actives raise or lower the signal
# Procedure, shortened: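 HepG2 oxygen consumption was read on a Seahorse XF96 after FCCP uncoupler injection, following test compound injection; 7 concentrations, 125 nM–100 uM final, three biological replicates. Bidirectional fitting against DMSO vehicle baseline.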
# [18] = CCTE_Simmons_MITO_inhib_resp_rate: CCTE's HepG2 Seahorse XF Respirometric Screening Assay at Inhibited Respiratory State [full ETC block], Simmons Lab (AID 2284006); settings: actives raise or lower the signal
# Procedure, shortened: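 Inhibited respiration was taken as HepG2 oxygen consumption after rotenone/antimycin A, which followed test-compound and FCCP injections. Chemicals were tested at seven final concentrations from 125 nM to 100 uM. Activity was fitted bidirectionally relative to DMSO.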
# [19] = CCTE_Simmons_MITO_viability: CellTiter-Glo Viability Assessment for CCTE's HepG2 Seahorse XF Respirometric Screening Assay [post-hoc], Simmons Lab (AID 2284007; active means hit-call score of the fitted dose curve at least 0.9, where 1 is the maximum;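 on AC50: cells exposed to chemical for 90 min before the ATP read; actives lower ATP signal relative to DMSO baseline meaning reduced viability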)
# Procedure, shortened: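 HepG2 cells; test chemical 7 conc. (125 nM–100 uM final) × 90 min; then luminescent ATP detection. DMSO vehicle. Positive control dichlone, 8 conc. from 10 nM to 100 uM final. Loss-of-signal endpoint.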
structure (smiles),measurement,setting,value
Cc1ccc(-c2cc(C(F)(F)F)nn2-c2ccc(S(N)(=O)=O)cc2)cc1,AC50,DIO1 (gene 1733),170 µM (active)
same,outcome,[1],inactive
same,outcome,[2],inactive
same,outcome,[3],inactive
same,AC50,[4],6.27 µM (active)
same,outcome,[5],inactive
same,outcome,[6],inactive
same,outcome,[7],inactive
same,outcome,[8],inactive
same,AC50,[9],5 µM (active)
same,outcome,[10],inactive
same,outcome,[11],inactive
Cc1c(C)c2c(c(C)c1O)CCC(C)(COc1ccc(CC3SC(=O)NC3=O)cc1)O2 (stereo unspecified),outcome,[12],inactive
same,outcome,[13],inactive
same,outcome,[14],inactive
same,outcome,[15],inactive
same,AC50,DIO1 (gene 1733),85.9 µM (active)
same,outcome,[1],inactive
same,outcome,[2],inactive
same,outcome,[3],inactive
same,AC50,[16],3.22 µM (active)
same,AC50,[17],7.83 µM (active)
same,outcome,[18],inactive
same,AC50,[19],8.43 µM (active)
same,AC50,[4],3.97 µM (active)
same,outcome,[5],inactive
same,outcome,[6],inactive
same,outcome,[8],inactive
same,outcome,[9],inactive
same,AC50,[10],33.1 µM (active)
same,AC50,[11],3.02 µM (active)
NCCOCCOCCN,outcome,[1],inactive
same,outcome,[2],inactive
same,outcome,[3],inactive
same,outcome,[5],inactive
same,outcome,[6],inactive
Nc1nc(Cl)nc2c1ncn2[C@H]1C[C@H](O)[C@@H](CO)O1,outcome,[12],inactive
same,outcome,[13],inactive
same,outcome,[14],inactive
same,outcome,[15],inactive
same,outcome,[5],inactive
same,outcome,[6],inactive
same,outcome,[7],inactive
Cc1ccc(C(C)(C)C)c(O)c1,AC50,[16],44.6 µM (active)
same,outcome,[17],inactive
same,outcome,[18],inactive
same,outcome,[19],inactive
same,AC50,[4],10.3 µM (active)
same,outcome,[5],inactive
same,outcome,[6],inactive
same,outcome,[7],inactive
same,outcome,[8],inactive
same,outcome,[9],inactive
same,outcome,[10],inactive
same,outcome,[11],inactive
CCC(C)N(C)C(=O)c1cc2ccccc2c(-c2ccccc2Cl)n1 (stereo unspecified),outcome,[1],inactive
same,outcome,[2],inactive
same,outcome,[3],inactive
same,outcome,[5],inactive
same,outcome,[6],inactive
same,outcome,[7],inactive
Nc1nc(=S)c2[nH]cnc2[nH]1,outcome,[1],inactive
same,outcome,[3],inactive
same,outcome,[4],inactive
same,outcome,[5],inactive
same,outcome,[6],inactive
same,outcome,[7],inactive
same,outcome,[8],inactive
same,outcome,[9],inactive
same,outcome,[10],inactive
same,AC50,[11],17.1 µM (active)
O=Cc1ccccc1C=O,AC50,DIO1 (gene 1733),49.3 µM (active)
same,outcome,[1],inactive
same,outcome,[2],inactive
same,outcome,[5],inactive
same,outcome,[6],inactive
same,outcome,[7],inactive
C#CC(O)C(CC)CCCC (stereo unspecified),outcome,[1],inactive
same,AC50,[2],14.8 µM (active)
same,outcome,[3],inactive
same,outcome,[5],inactive
same,outcome,[6],inactive
same,outcome,[7],inactive
CCCCCCC(C=O)=Cc1ccccc1,outcome,[16],inactive
same,outcome,[17],inactive
same,outcome,[18],inactive
same,outcome,[19],inactive
same,outcome,[5],inactive
same,outcome,[6],inactive
same,outcome,[7],inactive
CC(C)OC(=O)C(C)(C)Oc1ccc(C(=O)c2ccc(Cl)cc2)cc1,outcome,[12],inactive
same,outcome,[13],inactive
same,outcome,[14],inactive
same,outcome,[15],inactive
same,outcome,[1],inactive
same,outcome,[2],inactive
same,AC50,[16],30.5 µM (active)
same,AC50,[17],37.2 µM (active)
same,outcome,[5],inactive
same,outcome,[6],inactive
same,outcome,[7],inactive
